PubChem BioAssay AID1159580 (chemical genetic matrix, 2015)
Where “and” joins values, the source holds several entries; their conditions need not be identical. Identical values can stand only once. About 2,000 (36%) of roughly 5,500 compounds were called active. About 18% were inconclusive and are not listed. Rule as the data show it: active = normalized growth mostly below about 0.91 (no sharp cut-off); inconclusive = no clear call, values can overlap the other calls; inactive = mostly above about 0.92. The list shows a part of the results.

Assay: chemical genetic growth profiling, strain panel (AID 1159580);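 also: tested at 20 µM; growth read once vehicle control cultures reached saturation at 30 °C; 1 = growth at the plate median or of vehicle wells; lower values mean less growth of the strain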
Conditions: growth OD

Measured: normalized growth

NCC(CC(=O)O)c1ccc(Cl)cc1 (stereo not drawn)
inactive: S. cerevisiae deletion strains, locus YJR075W, strain HOC1, stronger effect = lower value 0.991 | S. cerevisiae deletion strains, locus YKL009W, strain mrt4, stronger effect = lower value 0.968 | S. cerevisiae deletion strains, locus YKL068W, stronger effect = lower value 1.01 | S. cerevisiae deletion strains, locus YKL085W, strain MDH1 (second series), stronger effect = lower value 0.991 | S. cerevisiae deletion strains, locus YKL085W, strain MDH1, stronger effect = lower value 0.991 | S. cerevisiae deletion strains, locus YKL160W, strain elf1, stronger effect = lower value 1.01 | S. cerevisiae deletion strains, locus YKR001C, strain vps1, stronger effect = lower value 0.974 | S. cerevisiae deletion strains, locus YKR026C, strain gcn3, stronger effect = lower value 0.995 | S. cerevisiae deletion strains, locus YKR091W, strain srl3, stronger effect = lower value 1 | S. cerevisiae deletion strains, locus YLL001W, strain dnm1, stronger effect = lower value 1.03 | S. cerevisiae deletion strains, locus YLL026W, stronger effect = lower value 1.01 | S. cerevisiae deletion strains, locus YLL041C, strain sdh2, stronger effect = lower value 0.993 | S. cerevisiae deletion strains, locus YLR027C, strain aat2, stronger effect = lower value 1.01 | S. cerevisiae deletion strains, locus YLR039C, strain RIC1, stronger effect = lower value 1.07 | S. cerevisiae deletion strains, locus YLR058C, strain SHM2, stronger effect = lower value 1.02 | S. cerevisiae deletion strains, locus YLR102C, strain apc9, stronger effect = lower value 0.985 | S. cerevisiae deletion strains, locus YLR113W, strain HOG1, stronger effect = lower value 1.05 | S. cerevisiae deletion strains, locus YLR221C, strain rsa3, stronger effect = lower value 0.976 | S. cerevisiae deletion strains, locus YLR258W, strain gsy2, stronger effect = lower value 0.984 | S. cerevisiae deletion strains, locus YLR262C, strain YPT6 (second series), stronger effect = lower value 0.995 | S. cerevisiae deletion strains, locus YLR262C, strain YPT6, stronger effect = lower value 1.08 | S. cerevisiae deletion strains, locus YLR268W, strain sec22, stronger effect = lower value 1.02 | S. cerevisiae deletion strains, locus YLR320W, strain mms22, stronger effect = lower value 0.968 | S. cerevisiae deletion strains, locus YLR330W, strain CHS5, stronger effect = lower value 1.02 | S. cerevisiae deletion strains, locus YLR342W, strain FKS1 (second series), stronger effect = lower value 1.03 | S. cerevisiae deletion strains, locus YLR342W, strain FKS1, stronger effect = lower value 1.03 | S. cerevisiae deletion strains, locus YLR357W, strain rsc2, stronger effect = lower value 1 | S. cerevisiae deletion strains, locus YLR370C, strain arc18, stronger effect = lower value 0.997 | S. cerevisiae deletion strains, locus YLR371W, strain rom2, stronger effect = lower value 0.985 | S. cerevisiae deletion strains, locus YLR384C, strain iki3, stronger effect = lower value 1.01 | S. cerevisiae deletion strains, locus YLR418C, strain cdc73, stronger effect = lower value 0.979 | S. cerevisiae deletion strains, locus YML016C, strain PPZ1, stronger effect = lower value 1.02 | S. cerevisiae deletion strains, locus YML032C, strain rad52, stronger effect = lower value 0.987 | S. cerevisiae deletion strains, locus YML120C, strain ndi1, stronger effect = lower value 0.999 | S. cerevisiae deletion strains, locus YML124C, strain tub3, stronger effect = lower value 0.983 | S. cerevisiae deletion strains, locus YMR058W, strain fet3, stronger effect = lower value 1.02 | S. cerevisiae deletion strains, locus YMR078C, strain ctf18, stronger effect = lower value 0.99 | S. cerevisiae deletion strains, locus YMR125W, strain sto1, stronger effect = lower value 0.97 | S. cerevisiae deletion strains, locus YMR129W, stronger effect = lower value 0.999 | S. cerevisiae deletion strains, locus YMR205C, strain PFK2, stronger effect = lower value 1.01 | S. cerevisiae deletion strains, locus YMR223W, strain ubp8, stronger effect = lower value 1 | S. cerevisiae deletion strains, locus YMR231W, strain pep5, stronger effect = lower value 1.01 | S. cerevisiae deletion strains, locus YMR263W, strain SAP30, stronger effect = lower value 1.01 | S. cerevisiae deletion strains, locus YMR307W, strain GAS1, stronger effect = lower value 1.1 | S. cerevisiae deletion strains, locus YNL067W, strain RPL9B, stronger effect = lower value 1 | S. cerevisiae deletion strains, locus YNL071W, strain lat1, stronger effect = lower value 0.991 | S. cerevisiae deletion strains, locus YNL128W, strain TEP1, stronger effect = lower value 1.01 | S. cerevisiae deletion strains, locus YNL153C, strain GIM3, stronger effect = lower value 1.01 | S. cerevisiae deletion strains, locus YNL175C, strain NOP13, stronger effect = lower value 0.977 | S. cerevisiae deletion strains, locus YNL183C, strain NPR1, stronger effect = lower value 0.993 | S. cerevisiae deletion strains, locus YNL197C, strain WHI3, stronger effect = lower value 1.04 | S. cerevisiae deletion strains, locus YNL209W, strain ssb2, stronger effect = lower value 0.997 | S. cerevisiae deletion strains, locus YNL224C, strain SQS1, stronger effect = lower value 0.993 | S. cerevisiae deletion strains, locus YNL233W, strain BNI4, stronger effect = lower value 1.01 | S. cerevisiae deletion strains, locus YNL248C, strain rpa49, stronger effect = lower value 0.961 | S. cerevisiae deletion strains, locus YNL250W, strain rad50, stronger effect = lower value 0.986 | S. cerevisiae deletion strains, locus YNL271C, strain bni1, stronger effect = lower value 0.987 | S. cerevisiae deletion strains, locus YNL298W, strain CLA4, stronger effect = lower value 0.984 | S. cerevisiae deletion strains, locus YNL307C, strain MCK1, stronger effect = lower value 0.977 | S. cerevisiae deletion strains, locus YNL322C, strain KRE1 (second series), stronger effect = lower value 0.985 | S. cerevisiae deletion strains, locus YNR049C, strain mso1, stronger effect = lower value 1.01 | S. cerevisiae deletion strains, locus YNR052C, strain pop2, stronger effect = lower value 0.979 | S. cerevisiae deletion strains, locus YOL012C, strain htz1 1.49 | S. cerevisiae deletion strains, locus YOL147C, strain pex11, stronger effect = lower value 0.984 | S. cerevisiae deletion strains, locus YOR001W, strain rrp6, stronger effect = lower value 0.99 | S. cerevisiae deletion strains, locus YOR061W, strain CKA2, stronger effect = lower value 1.02 | S. cerevisiae deletion strains, locus YOR069W, strain VPS5, stronger effect = lower value 1.01 | S. cerevisiae deletion strains, locus YOR070C, strain gyp1, stronger effect = lower value 0.98 | S. cerevisiae deletion strains, locus YOR080W, strain dia2, stronger effect = lower value 0.997 | S. cerevisiae deletion strains, locus YOR083W, strain WHI5 (second series), stronger effect = lower value 1.04 | S. cerevisiae deletion strains, locus YOR083W, strain WHI5, stronger effect = lower value 0.988 | S. cerevisiae deletion strains, locus YOR106W, strain vam3, stronger effect = lower value 1.02 | S. cerevisiae deletion strains, locus YOR136W, strain idh2, stronger effect = lower value 0.974 | S. cerevisiae deletion strains, locus YOR144C, strain elg1, stronger effect = lower value 0.992 | S. cerevisiae deletion strains, locus YOR184W, strain ser1, stronger effect = lower value 0.984 | S. cerevisiae deletion strains, locus YOR231W, strain MKK1, stronger effect = lower value 1.08 | S. cerevisiae deletion strains, locus YOR265W, strain rbl2, stronger effect = lower value 1 | S. cerevisiae deletion strains, locus YOR270C, strain vph1, stronger effect = lower value 0.976 | S. cerevisiae deletion strains, locus YOR290C, strain snf2, stronger effect = lower value 0.957 | S. cerevisiae deletion strains, locus YOR316C, strain cot1, stronger effect = lower value 0.986 | S. cerevisiae deletion strains, locus YPL051W, strain arl3, stronger effect = lower value 0.999 | S. cerevisiae deletion strains, locus YPL055C, strain LGE1, stronger effect = lower value 1.02 | S. cerevisiae deletion strains, locus YPL078C, strain atp4, stronger effect = lower value 1.02 | S. cerevisiae deletion strains, locus YPL106C, strain sse1, stronger effect = lower value 0.968 | S. cerevisiae deletion strains, locus YPL240C, strain hsp82, stronger effect = lower value 0.992 | S. cerevisiae deletion strains, locus YPL241C, strain CIN2, stronger effect = lower value 1.01 and 0.983 | S. cerevisiae deletion strains, locus YPL256C, strain CLN2, stronger effect = lower value 1.08 | S. cerevisiae deletion strains, locus YPR119W, strain clb2, stronger effect = lower value 0.993 | S. cerevisiae deletion strains, locus YPR141C, strain kar3, stronger effect = lower value 0.996 | S. cerevisiae deletion strains, locus YPR163C, strain tif3, stronger effect = lower value 0.99 | S. cerevisiae deletion strains, locus YPR167C, strain met16, stronger effect = lower value 0.991 | S. cerevisiae deletion strains, strain wtn01, stronger effect = lower value 0.992 | S. cerevisiae strains, strain wild type, stronger effect = lower value 1.03
